Assay results reported in the supplement of paper PMC13380429.

What was measured:
[1] = test system: Vero E6 infected with SARS-CoV-2; assay: inhibition of SARS-CoV-2 cytopathic effect; higher = more antiviral protection, active = above 15; details: 48 h
[2] = test system: Vero E6 infected with SARS-CoV-2; assay: morphology score (similarity to uninfected cells); higher = more like uninfected cells; details: 24 h

| Structure (SMILES) | inhibition of SARS-CoV-2 cytopathic effect ([1]; 1 nM) | inhibition of SARS-CoV-2 cytopathic effect ([1]; 8.33 nM) | inhibition of SARS-CoV-2 cytopathic effect ([1]; 100 nM) | inhibition of SARS-CoV-2 cytopathic effect ([1]; 833.33 nM) | inhibition of SARS-CoV-2 cytopathic effect ([1]; 10000 nM) | morphology score [2] |
| --- | --- | --- | --- | --- | --- | --- |
| Cn1cc(C[C@@H](N)C(=O)O)c2ccccc21 [indoximod] | -3.51% (inactive) | -2.58% (inactive) | -2.33% (inactive) | -1.85% (inactive) | -1.3% (inactive) | – |
| CN1CCCN=C1/C=C/c1cccs1 [pyrantel-pamoate] | 1.74% (inactive) | 1.39% (inactive) | 2.36% (inactive) | 0.63% (inactive) | -3.05% (inactive) | – |
| O=C1Nc2ccccc2C2(CCN(CCc3ccc(C(F)(F)F)cc3)CC2)O1 | -1.89% (inactive) | -4.51% (inactive) | -1.41% (inactive) | -2.49% (inactive) | -3.73% (inactive) | – |
| CCN1CCN(Cc2ccc(C(=O)Nc3ccc(C)c(Oc4ccc5c(c4)CC(=O)N5)c3)cc2C(F)(F)F)CC1 | -1.15% (inactive) | -1.24% (inactive) | 1.47% (inactive) | 3.18% (inactive) | 56% (active) | – |
| CN1C(CCl)Nc2cc(Cl)c(S(N)(=O)=O)cc2S1(=O)=O (configuration not stated) [methyclothiazide] | -0.11% (inactive) | 0.15% (inactive) | 1.53% (inactive) | 1% (inactive) | 2.28% (inactive) | – |
| CS(=O)(=O)c1ccc(C2=C(c3ccccc3)C(=O)OC2)cc1 [rofecoxib] | 1.64% (inactive) | -0.86% (inactive) | -0.87% (inactive) | 0.62% (inactive) | 1.14% (inactive) | – |
| N#Cc1cc(F)cc(-c2nc(-c3ccc(F)cn3)no2)c1 | 0.6% (inactive) | 2.48% (inactive) | 1.15% (inactive) | -0.25% (inactive) | 2.97% (inactive) | – |
| N=C(N)c1ccc(N2CCN(C3CCN(CC(=O)O)CC3)CC2)cc1 | -1.25% (inactive) | 0.6% (inactive) | 0.06% (inactive) | -0.33% (inactive) | 1.5% (inactive) | – |
| Cc1nc2cnc3ccc(C#Cc4cccnc4)cc3c2n1-c1ccc(C(C)(C)C#N)cc1 | -1.65% (inactive) | 8.23% (inactive) | -1.48% (inactive) | -1.07% (inactive) | -1.26% (inactive) | – |
| Nc1nc(OCc2ccccc2)c2nc[nH]c2n1 [O6-benzylguanine] | 2.66% (inactive) | 2.87% (inactive) | -5.93% (inactive) | -3.87% (inactive) | -1.55% (inactive) | – |
| O=C1C[C@@H](c2ccc(O)cc2)Oc2cc(O)cc(O)c21 [naringenin] | -1.9% (inactive) | 0.02% (inactive) | -0.05% (inactive) | 0.5% (inactive) | 0.31% (inactive) | – |
| O=C1CCc2cc(OCCCCc3nnnn3C3CCCCC3)ccc2N1 [cilostazol] | -1.01% (inactive) | -0.9% (inactive) | 1.96% (inactive) | -0.77% (inactive) | -0.84% (inactive) | – |
| Oc1nc(O)c2nc(O)[nH]c2n1 [uric-acid] | -0.34% (inactive) | 0.2% (inactive) | -1.96% (inactive) | -1.44% (inactive) | -0.42% (inactive) | – |
| CCN(CC)C(=O)Nc1ccc(OCC(O)CNC(C)(C)C)c(C(C)=O)c1 (configuration not stated) [celiprolol] | -3.29% (inactive) | 0.91% (inactive) | -0.73% (inactive) | -0.15% (inactive) | -0.87% (inactive) | – |
| CC(=O)Nc1c(I)cc(I)c(C(=O)O)c1I [acetriazoic-acid] | -0.01% (inactive) | 0.54% (inactive) | -0.88% (inactive) | 0.14% (inactive) | -0.46% (inactive) | – |
| Oc1cc(Cl)ccc1Oc1ccc(Cl)cc1Cl [triclosan] | -1.92% (inactive) | -0.14% (inactive) | 1.39% (inactive) | -0.77% (inactive) | 7.81% (inactive) | – |
| NC(=O)CC[C@H](N)C(=O)O [L-glutamine] | 0.7% (inactive) | 2.45% (inactive) | 0.59% (inactive) | 0.71% (inactive) | -2.64% (inactive) | – |
| CC(=O)N[C@@H](CS)C(=O)O [acetylcysteine] | 1.87% (inactive) | 1.77% (inactive) | 3.98% (inactive) | 1.93% (inactive) | 3.74% (inactive) | – |
| CC(=O)c1ccc2c(c1)C(=O)C1(CC1)O2 [spizofurone] | -4.51% (inactive) | 5.43% (inactive) | 0.26% (inactive) | 0.65% (inactive) | 2.1% (inactive) | – |
| CN1CCC[C@@H]1Cc1c[nH]c2ccc(CCS(=O)(=O)c3ccccc3)cc12 [eletriptan] | -0.44% (inactive) | 1.24% (inactive) | 2.14% (inactive) | -1.16% (inactive) | -2.89% (inactive) | – |
| COC(=O)C1=C(C)NC(C)=C(C(=O)O[C@H]2CCN(Cc3ccccc3)C2)[C@H]1c1cccc([N+](=O)[O-])c1 [barnidipine] | 2.33% (inactive) | 1.62% (inactive) | 1.31% (inactive) | 3.84% (inactive) | -0.56% (inactive) | – |
| O=C(O)C1=CCCN(CCOC(c2ccc(C(F)(F)F)cc2)c2ccc(C(F)(F)F)cc2)C1 | 0.02% (inactive) | 0.95% (inactive) | -2.81% (inactive) | 1.77% (inactive) | 0.32% (inactive) | – |
| OCCCNc1ccccc1 [3-anilinopropan-1-ol] | -0.17% (inactive) | 2.09% (inactive) | -0.59% (inactive) | -0.07% (inactive) | 1.39% (inactive) | – |
| CCOc1nc2c(N)ncnc2n1CC | -1.28% (inactive) | 2.22% (inactive) | -1.47% (inactive) | 1.94% (inactive) | -1.72% (inactive) | – |
| C#C[C@]1(O)CC[C@H]2[C@@H]3CCc4cc(OC)ccc4[C@H]3CC[C@@]21C [mestranol] | 0.06% (inactive) | 0.82% (inactive) | 0.83% (inactive) | 0.76% (inactive) | -0.67% (inactive) | – |
| C[C@]12CC[C@H](O)CC1=CC[C@@H]1[C@@H]2CC[C@]2(C)C(=O)CC[C@@H]12 (10 µM) | – | – | – | – | – | 0.0986 |
| N[C@@H](CC(=O)Nc1ccc(Oc2cc(F)c(F)cc2Br)cc1)C(=O)O | -3.45% (inactive) | -0.99% (inactive) | -1.17% (inactive) | -3.56% (inactive) | 6.38% (inactive) | – |
| CCCCCCCCC(=O)N[C@H](CN1CCCC1)[C@H](O)c1ccc2c(c1)OCCO2 | 3.01% (inactive) | 0.25% (inactive) | 2.54% (inactive) | 1.06% (inactive) | 9.9% (inactive) | – |
| O=C(Nc1ccc(S(=O)(=O)C(F)(F)F)cc1)C1=CCN(c2ncccc2C(F)(F)F)CC1 | 0.25% (inactive) | -1.04% (inactive) | -1.04% (inactive) | -0.34% (inactive) | -2.58% (inactive) | – |
